Only a selection was taken, and hits are over-represented in it overall.
Pf apPOL block: Pf-apPOL DNA polymerase inhibition; inhibition, % at 10 µM; actives 0.25% (n = 210,000); Recombinant Pf-apPOL, molecular beacon fluorescence, 1.5 h
mHTT-CaM PPI inh: inhibitors of human mutant huntingtin-calmodulin interaction | AlphaScreen His-mHTT/GST-CaM binding, luminescence | AID 1671202 | actives 3.6% (n = 190,000) | inhibition, % at 15 µM | P42858;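 further: 0% = both proteins with DMSO and 100% = one protein alone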
* hit, by the source's call; / = no result shown. No stated cut-off is given here; in the data, active means inhibition above about 50%; inactive means the rest.

SMILES	Pf apPOL block	mHTT-CaM PPI inh
COC(=O)c1cc(OCc2ccccc2)c2ccccc2n1	-4.2	28.8
N#CC(=Cc1ccc(OCc2nc(-c3ccsc3)no2)cc1)C(=O)c1cccs1	-10.2	/
Cc1cc(C)c2nc(C)cc(Nc3ccc(OCc4ccccc4)cc3)c2c1	0.1	89.8*
COc1ccc(C(=O)N2CC3CC(NC(=O)c4cccs4)C2C3)cc1F (centres undefined)	-6.9	0.7
O=C(Nc1cc(-c2ccccn2)no1)c1cc(F)ccc1F	0.8	-1.6
CC1=NN(c2ccccc2)C(=O)/C1=C/C=C/c1ccccc1	-1.6	71.0*
COCCN1CC(C(=O)NCc2cccc(OC)c2)CC1=O (centres undefined)	0.7	-0.2
COc1ccccc1-c1nc(C2CCN(C(=O)c3ccc(F)c(Cl)c3)CC2)no1	-2.1	92.2*
Cc1ccc([N+](=O)[O-])cc1NC(=O)C1C2/C=C\CCCCC21 (centres undefined)	1.6	-6.7
COc1ccc(NC(=O)Nc2cccc(-c3ccc(N4CCOCC4)nn3)c2)cc1OC	-17.8	50.3*
Cc1c(Cl)cccc1NC(=O)C(NS(=O)(=O)c1cccs1)c1ccccc1 (centres undefined)	4.3	3.0
Cc1nc2cc(N3CC(C(=O)Nc4ccc(Cl)cc4F)CC3=O)ccc2o1 (centres undefined)	-4.2	-0.4
COc1ccc(C(=O)Nc2ccc(N3CCCC3)cc2)cc1OC	-9.2	6.9
Cc1cc(C(=O)Nc2ccc(F)cc2)no1	-3.6	/
COc1ccc(OC)c(C=C2Oc3c(ccc4c3CN(Cc3ccncc3)CO4)C2=O)c1	-4.6	15.6
O=C1C(=Cc2ccco2)COCC1=Cc1ccco1	7.7	/
O=C(Nc1ccccc1C(=O)NCc1cccs1)c1ccc([N+](=O)[O-])o1	-4.8	/
O=C(c1cc2ccccc2[nH]1)N1CCC(c2noc(-c3ccccc3)n2)CC1	2.8	-5.2
COc1ccc(-n2c(C)cc(/C=C/[N+](=O)[O-])c2C)cc1Cl	-2.1	75.0*
COc1cccc(/C=C2\C(=O)NN(c3ccccc3)C2=O)c1	1.7	6.0
O=C1c2ccc([N+](=O)[O-])cc2C(=O)N1CNc1ccc(Cl)cn1	0.5	2.0
CCOc1ccc(N=C2C(=O)Nc3ccc(C)c(Br)c32)cc1	-2.0	57.0*
CCc1ccc(C2CC(c3cc(OC)ccc3OC)n3nnnc3N2)cc1 (centres undefined)	-2.4	30.0
Cc1[nH]nc2nc(SCC(=O)NCc3ccco3)n(-c3ccc(Br)cc3)c(=N)c12	-2.1	80.0*
CCOC(=O)N1CCC2(CC1)N=C(c1ccc(C)cc1)CC(c1cc(Cl)ccc1O)N2 (centres undefined)	3.3	2.7
SMILES	Pf apPOL block	mHTT-CaM PPI inh
CCN(CC)c1ccc(N=C2C(=O)Nc3ccccc32)cc1	-38.8	100.0*
CC(C)C1C(=O)N(Cc2cn(Cc3ccco3)nn2)CCS(=O)(=O)N1Cc1ccc(-c2ccc(Cl)cc2)cc1 (centres undefined)	-13.9	49.7
O=C(NC(c1ccccc1)c1ccc2cccnc2c1O)c1ccccc1 (centres undefined)	2.1	100.0*
CCC(C)Sc1nnc(NC(=O)NC(C)(C)C)s1 (centres undefined)	-2.8	-4.4
N#CC1=C(N)SC(N)=C(C#N)C1c1ccc(Cl)cc1	12.6	32.0
CCOCC(=O)N1CCCC(c2ccnc(-c3cccc(C)c3)n2)C1 (centres undefined)	-0.4	8.2
COc1ccc(N=Cc2ccc(Cl)cc2)cc1Cl	-2.7	19.0
Cc1ccc2n1CCn1cc(-c3ccc(Br)cc3)cc1-2	-6.7	99.0*
CCCOc1ccc(N2C(=O)CC(NCc3ccc(F)cc3)C2=O)cc1 (centres undefined)	-5.0	-8.6
COc1ccc2[nH]c3c(c2c1)CC(C)NC3=O (centres undefined)	-3.4	1.0
O=c1[nH]c(CN2CCCCC2)nc2c1oc1ccccc12	69.3*	4.0
O=C(NC(N1CCCC1)C(Cl)(Cl)Cl)c1ccc(Br)cc1 (centres undefined)	-4.8	-2.0
Cc1nc(N2CCOCC2)nc(N2CCCC2)c1[N+](=O)[O-]	-10.4	-2.0
CCOc1ccc(C(N)CC(=O)O)cc1 (centres undefined)	-0.5	-3.3
Cc1cccc(NC(=O)N2CCC3(CC2)Nc2cc(F)ccc2-n2cccc23)c1C	-3.4	39.7
CN(C)S(=O)(=O)c1ccc(C(=O)Nc2nc3cc4c(cc3s2)OCO4)cc1	-3.3	18.4
Cc1ccc(-c2n[nH]c3c2CN(C(=O)c2ccoc2)CC3)cc1	-9.3	9.8
CC(C)(C)N=C1Nc2ccccc2NC12CCCN(C(=O)c1ccccc1)C2 (centres undefined)	-4.6	81.8*
C=C1CCN([C@@H](CC(C)C)C(=O)NCc2ccc(Cl)cc2)S(=O)(=O)c2ccccc21	-1.9	70.4*
CNc1nccc(N2CCC(CC(=O)N3CCN(c4cccc(C)c4)CC3)CC2)n1	2.5	11.4
CCN1CCN(c2ncc3c(n2)CCN(Cc2ccccc2)C3)CC1	-4.7	55.4*
COc1cc(OC)cc(C(=O)Nc2nc(C(=O)NC(C)c3ccccc3)cs2)c1 (centres undefined)	-3.4	-8.8
CCOc1ccc(/C=C2\N=C(c3cc([N+](=O)[O-])cc([N+](=O)[O-])c3)OC2=O)cc1	0.1	56.0*
Cc1cc(C)cc(NC(=O)Cn2cnc3c(-c4ccc(F)cc4)csc3c2=O)c1	-0.1	-14.4
Cc1ccc(NCN2C(=O)c3ccc([N+](=O)[O-])cc3C2=O)c([N+](=O)[O-])c1	6.4	-2.0
